Results filed as inconclusive are left out. Where a call stands in place of a potency, no number is given. A number with no mark means an inactive call. The source made the active and inactive calls. Calls come from the whole dose curve; as a rule, active = well fitted cell-killing curve with a large enough effect in the repeat runs; inconclusive = weak or mixed curves; inactive = flat fitted curve, though single readings scatter.
assay: qHTS assay to identify small molecule antagonists of the TGF-beta/Smad signaling pathway - cell viability counter screen (AID 1346824); details: SBE-bla HEK293T viability, CellTiter-Glo luminescence; series mostly up to 76.8 µM; note: nearly all actives have a fitted effect of over 50% in size
Source text: U.S. Tox21 Program National Center for Advancing Translational Sciences [NCATS] NIH Chemical Genomics Center [NCGC] U.S. Environmental Protection Agency [EPA] National Institutes of Environmental Health Sciences [NIEHS] National Toxicology Program [NTP] U.S. Food and Drug Administration [FDA] Tox21 Assay Overview: Transforming growth factor beta (TGF-beta) superfamily consists of a large number of structurally related dimeric proteins that act as hormones or local mediators in regulating a wide range of biological functions. This superfamily includes TGF-betas themselves, the bone morphogenetic proteins (BMPs) and the activins. These ligands induce oligomerization of serine/threonine receptor kinases and phosphorylate the cytoplasmic signaling molecules of Smad protein family. CellSensor SBE-bla HEK 293T cell line (Life Technologies, Carlsbad, CA), responsive to TGF-beta was used to screen Tox21 10K compound library for identification of agonists/antagonists of the Smad signaling pathway. This cell line contains a beta-lactamase reporter gene under control of the Smad binding element (SBE) stably integrated into HEK 293T cells. Also cytotoxicity of the compounds was tested in parallel by measuring the cell viability using CellTiter-Glo assay system in the same wells.
Tox21 Assay Protocol Summary: SBE-bla HEK 293T cells were dispensed at 4,000/well in 5 uL of assay medium into black wall/clear-bottom 1536-well plates using a Multidrop Combi (ThermoFisher Scientific, Waltham, MA) dispenser. After the assay plates were incubated at 37 C and 5% CO2 for an overnight, 23 nL of compounds dissolved in DMSO, positive controls or DMSO only was transferred to the assay plate by a Pintool station (Kalypsys, San Diego, CA). Compound transfer was followed by the addition of 1 uL of 0.25 ng/mL TGF-beta1 or assay buffer using two separate tips of Flying Reagent Dispenser (FRD, Aurora Discovery, San Diego, CA). The assay plates were incubated at 37 C and 5% CO2 for 5 hr. One uL of LiveBLAzer B/G FRET substrate (Life Technologies) was added using a Flying Reagent Dispenser (FRD, Aurora Discovery, San Diego, CA) and the plates were incubated at room temperature for 2 hr. Fluorescence intensity (405 nm excitation, 460 nm and 530 nm emissions) was measured using an Envision plate reader (PerkinElmer, Shelton, CT). For cytotoxicity read, 4 uL of CellTiter-Glo reagent (Promega Corporation, Madison, WI) was added to each well of the assay plates using FRD. After 30 min incubation at room temperature, the luminescence intensity was measured using ViewLux plate reader (PerkinElmer).

SMILES	Potency	viability change, negative = cytotoxic
O=C1c2ccccc2C(=O)N1SC1CCCCC1	inactive	
COc1cc(C)ccc1O	inactive	
C/C=C/C=C/COC(=O)C(C)C	inactive	
COc1c(C)c2c(c(O)c1C/C=C(\C)CCC(=O)OCCN1CCOCC1)C(=O)OC2	inactive	
[Cu+]	inactive	
CC[N+](CC)(CC)CCOC(=O)C(C1CCCC1)C1CCCC1	inactive	
CCCCC(CC)CN1CN(CC(CC)CCCC)CC(C)(N)C1 (stereo not given)	inactive	
O=C(Nc1ccc2c(O)c(N=Nc3ccc(N=Nc4ccc(S(=O)(=O)O)cc4)cc3)c(S(=O)(=O)O)cc2c1)c1ccccc1	inactive	
O=C(Oc1ccccc1)Oc1ccccc1	inactive	
ClCCl	inactive	
CCCCCCOC(=O)C(C)CC (stereo not given)	inactive	
Clc1ccnc(Cl)n1	inactive	
CC1(C)CC(O)CC(C)(C)N1	inactive	
C=CCCC(=O)/C=C/C1C(C)=CCCC1(C)C (stereo not given)	inactive	
CCN(CCN)c1cccc(C)c1	inactive	
Cc1cccc2cccnc12	inactive	
OCC(F)(F)F	inactive	
CCCCC(CC)COC(=O)CCCCC(=O)OCc1ccccc1 (stereo not given)	inactive	
O=c1c(O)c(-c2ccc(O)cc2O)oc2cc(O)cc(O)c12	inactive	
C=Cc1cccc(C)c1	inactive	

SMILES	Potency	viability change, negative = cytotoxic
c1ccc(SSc2ccccc2)cc1	inactive	
CCOc1ccc2ccccc2c1C(=O)N[C@@H]1C(=O)N2[C@@H]1SC(C)(C)[C@@H]2C(=O)O	inactive	
C=C(CC)C(=O)c1ccc(OCC(=O)O)c(Cl)c1Cl	inactive	
Nc1nc(N)nc(-c2cc(Cl)ccc2Cl)n1	inactive	
CCOC(=O)Cn1cccc1-c1nc(-c2ccc(OC)cc2)c(-c2ccc(OC)cc2)s1	inactive	
CC(C)(C)C1CCC(=O)CC1	inactive	
O=C(/C=C/c1ccccc1)OC/C=C/c1ccccc1	inactive	
CCCc1ccc(OCC(=O)N2CCN(C(=O)COc3ccc(CCC)cc3OC)CC2)c(OC)c1	inactive	
O=C1CCCCCCCCCCCCCCCO1	inactive	
[Cl][Pt-2]([Cl])([Cl])[Cl]	inactive	
CC(C)OC(=O)C(O)(CC(=O)O)CC(=O)O	inactive	
O=C(O)c1ccc2cc(C(=O)O)ccc2c1	inactive	
Clc1sc(Cl)c(Cl)c1Cl	inactive	
CC(C)Cn1cnc2c(N)nc3ccccc3c21		1.27% [at 15.8 µM]
CCCCCCCC	inactive	
Cc1nc(-c2ccc(Cl)cc2)oc1COC(C)(C)C(=O)O	inactive	
CCCC[P+](C)(CCCC)CCCC	inactive	
CCCCCCCC/C=C\CCCCCCCCN	inactive	
O=C(O)[C@H](O)[C@@H](O)[C@H](O[C@@H]1O[C@H](CO)[C@H](O)[C@H](O)[C@H]1O)[C@H](O)CO	inactive	
CC(C)CCCCCOC(=O)CCS	inactive	

From PubChem BioAssay (Tox21)
